# Measured values: the supplement of paper PMC10811239
# Test system: LEGO organoid PT (PTEN-/-; TP53-/-)
# Assay: bioluminescence (viable cell) signal fold change after vs before treatment, normalised to DMSO (ratio); higher = more tumour cell growth / less inhibition
# Details: 10 µM; treatment time 6 days
# Experimental: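 Luc2-labelled iPSC-derived glioblastoma-like organoids (LEGOs, genotypes PT = PTEN-/-;TP53-/-, PTCC = plus CDKN2A/B-/-, PTN = plus NF1-/-) were treated with 10 uM drug for 6 days (applied every other day) at 37 C. Bioluminescence imaging was done before treatment and 2 days after the last dose. BLI signals were normalised to the DMSO control on the same day and then to the pre-treatment signal (N=3).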
row,Structure (SMILES),bioluminescence
1,CCc1cc(/C(C)=N/OCc2ccc(C3CCCCC3)c(C(F)(F)F)c2)ccc1CN1CC(C(=O)O)C1 [Siponimod],0.646
2,Cl.O.O=C1Cc2cc(CCN3CCN(c4nsc5ccccc45)CC3)c(Cl)cc2N1 [Ziprasidone hydrochloride monohydrate],0.909
3,Nc1nc(NC2CC2)c2ncn([C@H]3C=C[C@@H](CO)C3)c2n1 [Abacavir],1.2
4,Nc1cccc2c1CN(C1CCC(=O)NC1=O)C2=O (stereo not given) [Lenalidomide],2.02
5,Cl.CN(C)CC\C=C1\c2ccccc2CCc2ccccc12 [Amitriptyline hydrochloride],1.32
6,COc1ccccc1Oc1c(NS(=O)(=O)c2ccc(C(C)(C)C)cc2)nc(-c2ncccn2)nc1OCCO [Bosentan],0.81
7,Nc1[nH]c(=O)ncc1F [Fluorocytosine],2.51
8,C[C@H](Cn1cnc2c(N)ncnc21)OCP(=O)(O)O [Tenofovir],0.702
9,C[C@@H]1O[C@@H]1P(=O)(O)O.NC(CO)(CO)CO [Fosfomycin Tromethamine],0.757
10,C[N+](C)(C)CCO.[Cl-] [Choline chloride],1.48
11,CC1=NN(c2ccccc2)C(=O)C1 [Edaravone],0.893
12,C[C@H]1C[C@@H]2[C@H]([C@@H](O)C[C@@]3(C)[C@H]2CC[C@]3(O)C(=O)CO)[C@@]2(C)C=CC(=O)C=C12 [Methylprednisolone],1.3
13,CCC1=C[C@@H]2CN(C1)Cc1c([nH]c3ccccc13)[C@@](C(=O)OC)(c1cc3c(cc1OC)N(C)[C@H]1[C@@](O)(C(=O)OC)[C@H](OC(C)=O)[C@]4(CC)C=CCN5CC[C@]31[C@@H]54)C2.O=C(O)[C@H](O)[C@@H](O)C(=O)O.O=C(O)[C@H](O)[C@@H](O)C(=O)O [Vinorelbine Tartrate],1.03
14,COc1cc2ncnc(Nc3ccc(F)c(Cl)c3)c2cc1OCCCN1CCOCC1 [Gefitinib],1.78
15,CS(=O)(=O)OCCCCOS(C)(=O)=O [Busulfan],2.15
16,O=C1NC(=O)C(c2ccccc2)(c2ccccc2)N1 [Phenytoin],0.795
17,CCCN(CCc1cccs1)[C@H]1CCc2c(O)cccc2C1 [Rotigotine],0.925
18,Cc1cccc(C)c1OCC(=O)N[C@@H](Cc1ccccc1)[C@@H](O)C[C@H](Cc1ccccc1)NC(=O)[C@H](C(C)C)N1CCCNC1=O [Lopinavir],1.02
19,CC(C)Oc1ccc(-c2nc(-c3cccc4c3CC[C@@H]4NCCO)no2)cc1C#N [Ozanimod],0.725
20,Cl.OC[C@H]1NC[C@H](O)[C@@H](O)[C@H]1O [Migalastat hydrochloride],0.868
21,CCCN(CCC)CCc1cccc2c1CC(=O)N2.Cl [Ropinirole hydrochloride],1.27
22,CN1CC(=O)N2[C@H](c3ccc4c(c3)OCO4)c3[nH]c4ccccc4c3C[C@@H]2C1=O [Tadalafil],1.59
23,CCC1=CC2CN(C1)Cc1c([nH]c3ccccc13)[C@](C(=O)OC)(c1cc3c(cc1OC)N(C)[C@H]1[C@@](O)(C(=O)OC)[C@H](OC(C)=O)[C@]4(CC)C=CCN5CC[C@]31[C@@H]54)C2.O=C(O)[C@H](O)[C@@H](O)C(=O)O.O=C(O)[C@H](O)[C@@H](O)C(=O)O (stereo not given in full) [Vinorelbine ditartrate],0.558
24,CCOC(=O)c1ccc(C#Cc2ccc3c(c2)C(C)(C)CCS3)nc1 [Tazarotene],1.52
25,CC(C)c1c(C(=O)Nc2ccccc2)c(-c2ccccc2)c(-c2ccc(F)cc2)n1CC[C@@H](O)C[C@@H](O)CC(=O)[O-].CC(C)c1c(C(=O)Nc2ccccc2)c(-c2ccccc2)c(-c2ccc(F)cc2)n1CC[C@@H](O)C[C@@H](O)CC(=O)[O-].[Ca+2] [Atorvastatin Calcium],1.09
